Data: PubChem BioAssay (NCI)
About 79,000 compounds went through this panel and 15% of them were active in at least one assay; those are over-represented in the sample as a whole. Values without a mark were called inactive. Calls of active or inactive are those of the source. Cut-off read from the data, not from the text of the source: active = growth inhibition above about 70%; inactive = the rest.

Columns and labels:
[1] = NCI Yeast Anticancer Drug Screen. Data for the wt1 strain (AID 149);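 note: 0% = growth of vehicle-treated wt1 cultures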; conditions: S. cerevisiae wt1 strain (SPY 50644) growth inhibition, hits give high values
How it was run: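 The wt1 strain was treated with compounds, and growth was compared with vehicle-treated cultures to give inhibition.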

[2] = NCI Yeast Anticancer Drug Screen. Data for the rad50EPP+ strain (AID 151);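 note: 0% = growth of vehicle-treated control cultures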; conditions: S. cerevisiae rad50 mutant strain, hits give high values
How it was run: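 In this screen, rad50EPP+ yeast were exposed to compounds. Growth inhibition was scored against vehicle-treated controls.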

[3] = NCI Yeast Anticancer Drug Screen. Data for the mgt1 strain (AID 153); conditions: S. cerevisiae mgt1 mutant growth inhibition, hits give high values
How it was run: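 mgt1 strain exposed; growth vs vehicle control recorded as inhibition.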

[4] = NCI Yeast Anticancer Drug Screen. Data for the rad50 strain (AID 155);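 note: 0% = growth of vehicle-only cultures of the same strain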; conditions: S. cerevisiae rad50 strain growth inhibition, hits give high values
How it was run: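 Cells are treated with compound, grown, and their growth is then scored against vehicle-only cultures of the same repair-deficient yeast strain.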

[5] = NCI Yeast Anticancer Drug Screen. Data for the mec2-1 strain (AID 157); conditions: S. cerevisiae mec2-1 strain, hits give high values
How it was run: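 Vehicle-treated cultures served as reference for growth inhibition of compound-exposed mec2-1 yeast.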

[6] = NCI Yeast Anticancer Drug Screen. Data for the rad14 strain (AID 159);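 note: 0% = growth of vehicle-treated control cultures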; conditions: S. cerevisiae rad14 strain growth inhibition, hits give high values
How it was run: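 Readout: yeast growth inhibition, referenced to vehicle-only cultures. Strain bears a defined alteration in DNA damage repair.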

[7] = NCI Yeast Anticancer Drug Screen. Data for the sgs1 mgt1 strain (AID 161);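 note: 0% = growth of cultures given vehicle only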; conditions: S. cerevisiae sgs1 mgt1 strain, hits give high values
How it was run: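 Mutant yeast exposed to compound; growth scored against vehicle-only wells.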

[8] = NCI Yeast Anticancer Drug Screen. Data for the CLN2oe strain (AID 163);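 note: 0% = growth of vehicle-only control cultures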; conditions: S. cerevisiae CLN2oe strain, hits give high values
How it was run: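 Inhibition relative to vehicle-treated yeast is reported. Cells: strain with genetic alteration in cell-cycle control, grown with compound.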

[9] = NCI Yeast Anticancer Drug Screen. Data for the cln2 rad14 strain (AID 165);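 note: 0% = growth equal to vehicle treated cultures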; conditions: S. cerevisiae cln2 rad14 strain, hits give high values
How it was run: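 Each compound was tested on cln2 rad14 yeast. Inhibition of growth was calculated against vehicle-exposed controls.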

[10] = NCI Yeast Anticancer Drug Screen. Data for the bub3 strain (AID 167); conditions: S. cerevisiae bub3 mutant strain, hits give high values
How it was run: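 Part of a panel of yeast mutants defective in DNA damage repair or cell cycle regulation. Each strain is grown with compound, and inhibition is calculated relative to solvent-treated cultures.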

[11] = NCI Yeast Anticancer Drug Screen. Data for the wt2 strain (AID 169);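 note: 0% = growth of vehicle-treated yeast cultures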; conditions: S. cerevisiae wt2 strain growth inhibition, hits give high values
How it was run: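 Inhibition of yeast growth was determined after compound treatment, normalised to controls receiving only vehicle.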

[12] = NCI Yeast Anticancer Drug Screen. Data for the mlh1 strain (AID 171);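 note: 0% = growth of vehicle-treated control cultures of the same strain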; conditions: S. cerevisiae mlh1 strain growth inhibition, hits give high values
How it was run: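 Vehicle-normalised growth inhibition of a repair- or checkpoint-altered yeast strain following compound treatment.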

[13] = NCI Yeast Anticancer Drug Screen. Data for the sgs1 strain (AID 173);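 note: 0% = growth of vehicle-only control cultures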; conditions: S. cerevisiae sgs1 mutant, hits give high values
How it was run: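 Screen format: yeast with repair or checkpoint alterations, compound exposure, growth read relative to vehicle.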

[14] = NCI Yeast Anticancer Drug Screen. Data for the mlh1 rad18 strain (AID 175); conditions: S. cerevisiae mlh1 rad18 strain growth inhibition, hits give high values
How it was run: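 Vehicle-treated cultures served as the reference for growth inhibition in a yeast strain carrying DNA damage repair alterations exposed to each compound.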

[15] = NCI Yeast Anticancer Drug Screen. Data for the rad18 strain (AID 177); conditions: S. cerevisiae rad18 mutant growth inhibition, hits give high values
How it was run: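 Test articles were incubated with altered yeast defective in DNA damage repair. Results are given as inhibition of growth versus vehicle.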

[16] = at 5.0 µM (retest, dose inferred, filed as 0.5)
[17] = at 50.0 µM (retest, dose inferred, filed as 5.0)

Question: What does the source list for NC(=O)NN=C(CS)CS?
Answer: growth inhibition ([1]; at 1.2 µM): -1%; growth inhibition ([1]; at 3.7 µM): -2%; growth inhibition ([1]; at 11.0 µM): -1%; growth inhibition ([1]; at 33.0 µM): 17%; growth inhibition ([1]; at 100.0 µM): 33%; growth inhibition ([2]; at 1.2 µM): -2%; growth inhibition ([2]; at 3.7 µM): -1%; growth inhibition ([2]; at 11.0 µM): -5%; growth inhibition ([2]; at 33.0 µM): 6%; growth inhibition ([2]; at 100.0 µM): 29%; growth inhibition ([3]; at 1.2 µM): -1%; growth inhibition ([3]; at 3.7 µM): 0%; growth inhibition ([3]; at 11.0 µM): 2%; growth inhibition ([3]; at 33.0 µM): 12%; growth inhibition ([3]; at 100.0 µM): 66%; growth inhibition ([4]; at 1.2 µM): 1%; growth inhibition ([4]; at 3.7 µM): 30%; growth inhibition [4, 16]: 4%; growth inhibition ([4]; at 11.0 µM): 31%; growth inhibition ([4]; at 33.0 µM): 44%; growth inhibition [4, 17]: 57%; growth inhibition ([4]; at 50.0 µM): 63.8%; growth inhibition ([4]; at 100.0 µM): 89% (active); growth inhibition ([5]; at 1.2 µM): 0%; growth inhibition ([5]; at 3.7 µM): 0%; growth inhibition [5, 16]: 1%; growth inhibition ([5]; at 11.0 µM): 6%; growth inhibition ([5]; at 33.0 µM): 24%; growth inhibition [5, 17]: 28%; growth inhibition ([5]; at 50.0 µM): 48.5%; growth inhibition ([5]; at 100.0 µM): 60%; growth inhibition ([6]; at 1.2 µM): -2%; growth inhibition ([6]; at 3.7 µM): 0%; growth inhibition ([6]; at 11.0 µM): 6%; growth inhibition ([6]; at 33.0 µM): 30%; growth inhibition ([6]; at 100.0 µM): 97% (active); growth inhibition [7, 16]: 2%; growth inhibition [7, 17]: 32%; growth inhibition ([7]; at 50.0 µM): 75% (active); growth inhibition ([8]; at 1.2 µM): -9%; growth inhibition ([8]; at 3.7 µM): -11%; growth inhibition ([8]; at 11.0 µM): -10%; growth inhibition ([8]; at 33.0 µM): 0%; growth inhibition ([8]; at 100.0 µM): 11%; growth inhibition [9, 16]: -22%; growth inhibition [9, 17]: 9%; growth inhibition ([9]; at 50.0 µM): -11.9%; growth inhibition ([10]; at 1.2 µM): 0%; growth inhibition ([10]; at 3.7 µM): -7%; growth inhibition [10, 16]: -3%; growth inhibition ([10]; at 11.0 µM): 3%; growth inhibition ([10]; at 33.0 µM): 14%; growth inhibition [10, 17]: 15%; growth inhibition ([10]; at 50.0 µM): 27.4%; growth inhibition ([10]; at 100.0 µM): 56%; growth inhibition ([11]; at 1.2 µM): 0%; growth inhibition ([11]; at 3.7 µM): 8%; growth inhibition ([11]; at 11.0 µM): 2%; growth inhibition ([11]; at 33.0 µM): 10%; growth inhibition ([11]; at 100.0 µM): 46%; growth inhibition ([12]; at 1.2 µM): 0%; growth inhibition ([12]; at 3.7 µM): -1%; growth inhibition ([12]; at 11.0 µM): 3%; growth inhibition ([12]; at 33.0 µM): 14%; growth inhibition ([12]; at 100.0 µM): 60%; growth inhibition ([13]; at 1.2 µM): 0%; growth inhibition ([13]; at 3.7 µM): 5%; growth inhibition ([13]; at 11.0 µM): 18%; growth inhibition ([13]; at 33.0 µM): 49%; growth inhibition ([13]; at 100.0 µM): 89% (active); growth inhibition [14, 16]: 5%; growth inhibition [14, 17]: 47%; growth inhibition ([14]; at 50.0 µM): 84.8% (active); growth inhibition ([15]; at 1.2 µM): -1%; growth inhibition ([15]; at 3.7 µM): 6%; growth inhibition ([15]; at 11.0 µM): 19%; growth inhibition ([15]; at 33.0 µM): 61%; growth inhibition ([15]; at 100.0 µM): 95% (active)
